# Hit rate of the full screen: of about 360,000 compounds, about 810 (0.23%) were called active. Only a selection was taken, and actives are over-represented in it overall. A number with no mark means an inactive call. Cut-off read from the data, not from the text of the source: active = potentiation above about 50%; inconclusive = mostly about 30% to 49%; inactive = weaker than that.
# Biological target: D(2) dopamine receptor (Homo sapiens) (UniProt P14416)
# Assay: Beta-Arrestin HTS for Positive Allosteric Modulators of the Human D2 Dopamine Receptor: Potentiators
# Settings: DiscoveRx D2 beta-arrestin cells, luminescence, 90 min; hits give high values; 100% = 57 uM dopamine signal
# Procedure, shortened: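 PathHunter D2 cells, attached overnight at 37 deg C, received compound in DMSO plus dopamine at EC20 (50 nM final) for 90 min at 37 deg C. Beta-arrestin recruitment was read as luminescence after 1 h with detection reagent at ambient temperature.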
# Chain of D(2) dopamine receptor (Homo sapiens) (P14416 whole entry, looked up): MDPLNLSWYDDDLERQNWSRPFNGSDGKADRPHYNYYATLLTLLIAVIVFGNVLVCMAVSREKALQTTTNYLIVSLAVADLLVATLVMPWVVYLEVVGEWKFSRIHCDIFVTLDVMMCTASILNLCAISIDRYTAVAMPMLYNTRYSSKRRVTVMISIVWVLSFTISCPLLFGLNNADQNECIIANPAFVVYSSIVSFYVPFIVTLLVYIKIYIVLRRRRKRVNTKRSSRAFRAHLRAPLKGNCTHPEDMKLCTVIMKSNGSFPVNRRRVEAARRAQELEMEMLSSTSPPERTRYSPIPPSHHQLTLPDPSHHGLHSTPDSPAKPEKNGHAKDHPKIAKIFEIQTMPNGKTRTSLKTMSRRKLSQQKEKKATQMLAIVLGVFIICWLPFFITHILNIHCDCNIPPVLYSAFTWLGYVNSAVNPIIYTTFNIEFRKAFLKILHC
row,Compound,potentiation
1,Cc1cccc(CNC(=O)c2sc(=O)n(Cc3ccccc3C)c2C)c1,-5.51%
2,COc1ccc(CN(C(=O)CSc2nnc(-c3ccc(OC)c(OC)c3)o2)c2ccc(F)cc2)cc1,-14.5%
3,COc1ccc(O)c(C(=O)c2cnc3c(c2)c(-c2ccc(F)cc2)c(C#N)c(=O)n3C)c1,11.8%
4,COc1ccccc1C(=O)Nc1ccc(OCc2nnc3c4ccccc4c(C)nn23)cc1,9.9%
5,CC(C)NC(=O)C1(C)CCCCCN1C(=O)c1ccc(-c2ccccc2)cc1 (centres undefined),-9.96%
6,O=C(Nc1ccnn1C1CCN(C/C=C/c2ccc(F)cc2)CC1)C1CCCC1,-11%
7,CC1C=CCC2C(=O)N(c3cccc(C(=O)N4CCCCCC4)c3)C(=O)C12 (centres undefined),-12.1%
8,O=C(NCc1ccccc1)C(c1ccccc1)N(C(=O)c1csnn1)c1ccc(F)cc1 (centres undefined),0.0815%
9,CNC(=O)/C(C#N)=C/c1c(F)cccc1Cl,21.1%
10,COCCn1c(=NC(=O)c2ccccc2[N+](=O)[O-])sc2cc(S(C)(=O)=O)ccc21,74.4% (active)
11,CCOc1ccc(N2C(=O)CC(N(CCc3ccc(OC)c(OC)c3)C(=S)Nc3ccccc3)C2=O)cc1 (centres undefined),-3.21%
12,O=C(Nc1ccccc1F)c1ccc(Cn2cc(Br)cn2)cc1,-6.63%
13,O=C(OCC(=O)N(CCc1ccccc1)Cc1ccccc1)c1ccccc1[N+](=O)[O-],-22.2%
14,O=C(Nc1cc(F)ccc1F)c1ccc2c(=O)n3c(nc2c1)CCC3,-9.48%
15,Cc1cccnc1NC(=O)CSc1nnc(COc2ccc(C(C)C)cc2)n1C,-13.7%
16,CCOc1ccc(N2C(=O)CC(N(O)c3ccccc3)C2=O)cc1 (centres undefined),51.5% (active)
17,CCOC(=O)CSc1nnc(NC(=O)C2CC(=O)N(c3ccc(F)cc3)C2)s1 (centres undefined),-2.95%
18,COc1ccccc1Cc1c(-c2ccc(Cl)cc2)nc2ccc(Cl)cn12,-4.81%
19,CC(C)c1ccc(NC(=O)COC(=O)c2ccc(CN3CCCC3=O)cc2)cc1,0.762%
20,COc1cccc(N(CC(=O)NCc2ccccc2)C(=O)CCC(=O)Nc2nccs2)c1,-2.58%
21,CCCCC(=O)N1CC2(C)CN(C(=O)CCCC)CC(C)(C1)C2=O,12.6%
22,CN(CC(=O)Nc1ccccc1Cl)C(=O)c1ccccc1SCC(=O)N1CCCC1,-9.34%
23,CN1CCC2(CC1)NC(=O)NC2=O,11.5%
24,COc1cc(C(=S)N2CCOCC2)cc(OC)c1OC(=O)c1ccc([N+](=O)[O-])cc1[N+](=O)[O-],136% (active)

# Reference: PubChem BioAssay AID624464 (National Center for Advancing Translational Sciences (NCATS), 2012)
